The whole screen tested about 350,000 compounds, of which about 7,000 (2%) were called active. Shown is part of a subset that was picked to be rich in actives. Unmarked numbers belong to inactive results. No stated cut-off is given here; in the data, active means activation above about 40%; inconclusive means no clear call, values can overlap the other calls; inactive means below that.
Assay: Bmi1 luciferase reporter increase in mESCs, primary screen, esBAF inhibitor project, mouse ES cells, Bmi1 luciferase knock-in, single point (AID 602393);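 further: 0% = median of the plate's neutral control wells and 100% = double that signal; a rise in the Bmi1 reporter signal indicates esBAF inhibition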
Conditions: 24 h, at 12.5 µM, hits give high values, 100% = twice the neutral-well signal

| SMILES | reporter increase |
| --- | --- |
| COc1ccc(/C=N/Nc2ccccc2C(=O)O)cc1 | -28.7% |
| C[C@H]1CN([C@@H](C)CO)S(=O)(=O)c2ccc(C3=CCCC3)cc2O[C@@H]1CN(C)Cc1ccccc1 | 1.2% |
| COCCNC(=O)[C@@H]1[C@@H](CO)[C@@H]2Cn3c(ccc(-c4ccccc4F)c3=O)[C@@H]2N1C(=O)C1CC1 | 2.48% |
| COc1ccc(C(=O)CCC(=O)Nc2cccnc2)c(OC)c1 | -1.7% |
| O=C(C[C@@H]1CC[C@@H](NC(=O)C2CCOCC2)[C@H](CO)O1)Nc1ccc(-c2ccccc2)cc1 | 8.43% |
| O=C(C[C@H]1CC[C@@H](NC(=O)c2ccccc2)[C@@H](CO)O1)NCc1ccncn1 | -3.6% |
| O=C1C(=O)N(c2ccccc2)C(c2ccccc2)C1c1ccccc1 (configuration not stated) | -0.185% |
| CC(=O)c1ccc(NC(=O)c2sc3nc4n(c(=O)c3c2C)CCCCC4)cc1 | 56.1% (active) |
| COc1ccc2c(c1)CCc1c(C(=O)N3CCc4ccccc4C3)noc1-2 | 26.1% |
| CCS(=O)(=O)Nc1ccc2c(c1)C(=O)N(C)C[C@@H](OC)[C@@H](C)CN(C(=O)COC)[C@H](C)CO2 | -2.28% |
| CCCNC(=O)N(C)C[C@H]1Oc2ncc(-c3ccc(F)cc3)cc2C(=O)N([C@H](C)CO)C[C@H]1C | 1.97% |
| CCS(=O)(=O)N1[C@H](C#N)[C@H](c2ccc(-c3cccc(F)c3)cc2)[C@@H]1CO | 2.95% |
| COC(=O)C[C@H]1CC[C@H](NC(=O)c2ccccc2)[C@@H](CO)O1 | -1.98% |
| COc1ccccc1CNC(=O)C[C@@H]1CC[C@H]2[C@@H](COc3ccc(NS(=O)(=O)c4ccc(C)cc4)cc3C(=O)N2C)O1 | 1.61% |
| COc1ccccc1N1CCN(/N=C\C(Br)=C\c2ccccc2)CC1 | 24.6% |
| C=CCNC(=O)c1cc(-c2ccccc2O)on1 | 35.4% |
| C[C@H]1CN([C@@H](C)CO)C(=O)Cc2cc(NC(=O)Nc3cccc4ccccc34)ccc2O[C@@H]1CN(C)C | -2.18% |
| Cc1cccc(N2C(=O)SC(N(CC(=O)O)c3cccc(C)c3)C2=O)c1 (configuration not stated) | 51.9% (active) |
| O=C(NCCc1ccc(Cl)cc1)c1cccc(N2CCCC2=O)c1 | 54.9% (active) |
| C[C@@H]1CCCCO[C@H](CN(C)C(=O)Cc2ccccc2)[C@H](C)CN([C@H](C)CO)C(=O)c2cc(NS(=O)(=O)c3cn(C)cn3)ccc2O1 | 5.86% |
| CCOC(=O)C1CCCN(C(=O)c2cncc(Br)c2)C1 (configuration not stated) | -6.09% |
| CCCN(C)C[C@H]1Oc2ncc(-c3cccnc3)cc2C(=O)N([C@@H](C)CO)C[C@@H]1C | 5.67% |
| Cc1ccc(OCc2nc(C#N)c(N3CCCC3)o2)cc1 | 6.84% |
| N#CC(=C1SC=CS1)c1nc(-c2ccccc2)cs1 | 56.6% (active) |
| Cc1ccsc1/C=C1\SC(N2CCOCC2)=NC1=O | 57.3% (active) |
| C[C@H](CO)N1C[C@H](C)[C@@H](CN(C)Cc2ccncc2)Oc2ccc(NS(=O)(=O)c3ccc(Cl)cc3)cc2CC1=O | 4.09% |

| SMILES | reporter increase |
| --- | --- |
| Nc1nnnn1/N=C/c1cccs1 | 2.23% |
| C[C@@H]1CCCCO[C@H](CN(C)S(C)(=O)=O)[C@@H](C)CN([C@H](C)CO)C(=O)c2cc(NC(=O)Nc3ccc4c(c3)OCO4)ccc2O1 | 6.3% |
| O=C(C[C@@H]1C=C[C@@H](NC(=O)c2cccnc2)[C@H](CO)O1)NCCN1CCCCC1 | -3.44% |
| C[C@H](CO)N1C[C@H](C)[C@@H](CN(C)CC2CC2)OCCCC[C@H](C)Oc2ccc(NC(=O)Nc3ccccc3)cc2C1=O | 2.38% |
| Cc1ccc(S(=O)(=O)N[C@@H]2CC[C@@H](CCn3cc(C(C)C)nn3)O[C@H]2CO)cc1 | -3.18% |
| O=C(Nc1ccccc1)N1CCC(C(=O)N2CCN(Cc3ccccc3)CC2)CC1 | 12% |
| O=C(OCC(=O)c1c[nH]c2ccccc12)c1cccc(O)c1 | 96.8% (active) |
| Cc1noc(C)c1NC(=O)Nc1ccc2c(c1)C(=O)N([C@@H](C)CO)C[C@H](C)[C@@H](CN(C)Cc1ccncc1)OCCCC[C@@H](C)O2 | -7.33% |
| COc1ccc(N(CCC(=O)NCCc2ccccc2)S(=O)(=O)c2ccc(C)cc2C)cc1 | 77.9% (active) |
| C[C@H](O)C#Cc1cnc2c(c1)C(=O)N([C@@H](C)CO)C[C@@H](C)[C@@H](CN(C)C(=O)Cc1ccccn1)O2 | -2.01% |
| C[C@H](CO)N1C[C@H](C)[C@H](CN(C)S(=O)(=O)c2cn(C)cn2)Oc2c(NC(=O)C3CCOCC3)cccc2C1=O | -1.13% |
| COc1ccc(Nc2ncnc3ccc(Br)cc23)c(OC)c1 | -66.9% |
| COc1cccc(NC(=O)Nc2ccc3c(c2)C(=O)N(C)C[C@H](OC)[C@@H](C)CN[C@@H](C)CO3)c1 | 2.37% |
| Cc1ccccc1S(=O)(=O)NCC[C@@H]1CC[C@@H](NS(=O)(=O)c2ccccc2C)[C@@H](CO)O1 | 2.87% |
| CCCCC(=O)Nc1cc(C)c2c(=O)oc3ccccc3c2n1 | -4.09% |
| CCCNC(=O)N(C)C[C@H]1Oc2cc(C3=CCCCC3)ccc2S(=O)(=O)N([C@H](C)CO)C[C@H]1C | -6.45% |
| COc1cccc(-c2cc3nc4c(c(N5CCC6(CC5)OCCO6)n3n2)CCCC4)c1 | 42.7% (active) |
| CCC(=O)NC[C@H]1[C@@H](c2ccc(C3=CCCC3)cc2)[C@@H](CO)N1C(=O)C1CC1 | 0.745% |
| C[C@@H]1CN([C@H](C)CO)C(=O)CCCn2nncc2CO[C@@H]1CN(C)Cc1ccc2c(c1)OCCN2C | -3.86% |
| CCN(c1cccc(C)c1)S(=O)(=O)c1ccc(-c2coc(C)n2)cc1 | 2.04% |
| Cc1ccccc1CSc1nnc(-c2cccnc2)n1N | 17.5% |
| C[C@H]1CN([C@@H](C)CO)C(=O)c2cc(-c3ccccc3F)cnc2O[C@@H]1CN(C)C(=O)C1CCCCC1 | -0.372% |
| O=C(NN=Cc1ccc2c(c1)CCC2)c1ccccc1O | 59.3% (active) |
| COc1ccc(-c2cnc3c(c2)C(=O)N([C@@H](C)CO)C[C@@H](C)[C@H](CN(C)C)O3)cc1 | -2.94% |
| O=C(NCCCn1ccnc1)c1ccccc1F | -2.18% |
| CO[C@H]1CC[C@@H]2CCOc3c(C#N)cccc3C(=O)N(C)C[C@H](C)C(=O)N(C)C[C@H]1O2 | 4.38% |

| SMILES | reporter increase |
| --- | --- |
| CO[C@@H]1CC[C@H]2CCOc3c(C#N)cccc3C(=O)N(C)C[C@@H](OC)[C@H](C)C(=O)N(C)C[C@@H]1O2 | -3.58% |
| C[C@@H]1CN([C@@H](C)CO)C(=O)c2cc(NC(=O)Cc3ccccc3)ccc2O[C@@H](C)CCCCO[C@H]1CN(C)C(=O)Nc1cccc2ccccc12 | 1.67% |
| O=C(c1ccncc1)N1C[C@H]2[C@@H](c3ccccc31)[C@H](CO)N2Cc1ccc(F)cc1 | -3.53% |
| Cc1occc1C(=O)Nc1cccc(Cn2cccn2)c1 | 10.4% |
| O=C(CSCc1ccc(Cl)cc1)N1CCCCC1 | 47.9% (active) |
| CO[C@@H]1CN(C)C(=O)c2cc(NS(=O)(=O)Cc3ccccc3)ccc2OC[C@H](C)NC[C@H]1C | -0.575% |
| CCOC(=O)c1c(C)nc(-c2ccccc2)nc1NC(=O)C(C)C | 42.3% (active) |
| CCOC(=O)c1[nH]c2ccc(C)cc2c1N=C(C)N(C)C | 1.77% |
| O=S(=O)(Nc1ccc2nc(-c3ccco3)[nH]c2c1)c1ccccc1 | 60.3% (active) |
| O=C(CN1CCOCC1)Nc1ccc(NC(=O)CN2CCOCC2)c(Cl)c1 | 3.57% |
| O=C(COC(=O)c1ccccc1)c1ccc2c(c1)OCCO2 | 1.23% |
| CCCNC(=O)Nc1ccc2c(c1)OC[C@@H](C)N(CC1CCCC1)C[C@@H](C)[C@H](OC)CN(C)C2=O | 6.43% |
| COC(=O)c1ccc(Nc2ncnc3sccc23)cc1 | 41.7% (active) |
| COc1cc(Cl)ccc1OCc1cc(C(=O)N(C)CCc2c(C)n[nH]c2C)no1 | 14.1% |
| CCOC(=O)C1(Cc2ccccc2C)CCCN(S(C)(=O)=O)C1 (configuration not stated) | -5.66% |
| C[C@@H]1CCCCO[C@H](CN(C)S(=O)(=O)c2ccccc2)[C@H](C)CN([C@@H](C)CO)C(=O)c2cc(N(C)C)ccc2O1 | -0.863% |
| O=C(NNC(=O)c1ccc2ccccc2c1)c1ccc(Cl)cc1 | -2.35% |
| Cc1ccc(OCc2cc(C(=O)N(C)CCn3ccnc3C)no2)cc1C | 11.8% |
| C[C@@H]1CN([C@H](C)CO)C(=O)c2cc(-c3ccncc3)cnc2O[C@@H]1CN(C)C(=O)Cc1cccnc1 | -2.67% |
| COc1cccc(/C=N\Nc2nncc(-c3ccccc3)n2)c1 | 4.67% |
| Cn1cnc(S(=O)(=O)N2C[C@@H](O)COC[C@@H]3O[C@H](CC(=O)NCc4ccc(F)cc4)CC[C@H]32)c1 | -4.57% |
| COc1ccc(CNc2ncnc3ccccc23)cc1 | -11.7% |
| CCCOc1cccc(C(=O)Nc2nnn(CCC)n2)c1 | 52.7% (active) |
| COc1ccc2[nH]cc(CCN3C(=O)c4ccc(C(=O)O)cc4C3=O)c2c1 | 77% (active) |
| Cc1noc(C)c1NC(=O)N[C@@H]1C=C[C@@H](CC(=O)Nc2ccccc2)O[C@H]1CO | 1.58% |

Reference: PubChem BioAssay AID602393 (Broad Institute, 2012)
